Results: PubChem BioAssay
A number with no mark means an inactive call. For some assays here: Entries with a potency or affinity are not part of this list. The source made the active and inactive calls. Unless noted, no rule for the calls is given here.

How the values were obtained:
[1] = antimalarial activity against Dd2 strain (AID 2302;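 active = growth inhibition above 50% at the single 2 µM test dose, taken to imply half-maximal potency below 2 µM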;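 also: 0% = DMSO untreated growth and 100% = chloroquine plus artemisinin killed control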); settings: P. falciparum Dd2 in RBCs, LDH growth readout, 72 h; at 2 µM; hits give high values
[2] = HepG2 cytotoxicity, primary screen, cytotoxicity control for P. falciparum antimalarial project, cell-based, ATP luminescence (AID 2303;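 active = inhibition above 50%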;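 also: 0% = DMSO wells and 100% = digitonin-killed cells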); settings: HepG2 viability, 24-48 h, at 10 µM, hits give high values
[3] = target: L-lactate dehydrogenase (Plasmodium falciparum (isolate CDC / Honduras)) (UniProt Q27743); test: PfLDH activity inhibition – cell lysate, 3D7 strain, counter-screen for P. falciparum growth inhibition project (AID 2304);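 also: 0% = vehicle and 100% = reference inhibitor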; settings: P. falciparum 3D7 crude extract, LDH APAD/NBT absorbance; at 2 µM; hits give high values
[4] = inhibition of 3D7 malaria parasite growth – strain 3D7 (AID 2306);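 also: 0% = DMSO wells and 100% = chloroquine plus artemisinin control wells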; settings: P. falciparum 3D7 erythrocytic growth, LDH absorbance, 72 h; at 2 µM; hits give high values
[5] = target: Calcium-dependent protein kinase 1 (Plasmodium falciparum (isolate 3D7)) (UniProt P62344); test: PfCDPK1 kinase inhibitors, biochemical, TCAMS library (AID 1159585; cut-off not given, nearly all actives have IC50 up to about 0.98 µM;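 also: inhibitors leave more ATP so luminescence rises with inhibition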); settings: recombinant PfCDPK1, Kinase-Glo ATP depletion luminescence
[6] = target: Plasmodium falciparum protein kinase 6 (PK6, PF3D7_1337100) (UniProt Q8IDW1); test: PfPK6 kinase inhibitors, biochemical, TCAMS library (AID 1159586); settings: recombinant PfPK6, Kinase-Glo ATP depletion luminescence
[7] = target: Protein kinase 7 (PK7), Plasmodium falciparum 3D7 (PF3D7_0213400) (UniProt Q7YTF7); test: inhibition of Plasmodium PK7 catalytic activity – biochemical, TCAMS antimalarial set, Kinase-Glo luminescence (AID 1159587); settings: recombinant PfPK7, Kinase-Glo ATP depletion luminescence
[8] = target: Calcium-dependent protein kinase 4 (Plasmodium falciparum (isolate 3D7)) (UniProt Q8IBS5); test: PfCDPK4 kinase inhibitors, biochemical, TCAMS library (AID 1159588; cut-off not given, nearly all actives have IC50 up to about 0.91 µM); settings: recombinant PfCDPK4, Kinase-Glo ATP depletion luminescence
Sequence of Calcium-dependent protein kinase 4 (Plasmodium falciparum (isolate 3D7)) (Q8IBS5 whole entry, looked up): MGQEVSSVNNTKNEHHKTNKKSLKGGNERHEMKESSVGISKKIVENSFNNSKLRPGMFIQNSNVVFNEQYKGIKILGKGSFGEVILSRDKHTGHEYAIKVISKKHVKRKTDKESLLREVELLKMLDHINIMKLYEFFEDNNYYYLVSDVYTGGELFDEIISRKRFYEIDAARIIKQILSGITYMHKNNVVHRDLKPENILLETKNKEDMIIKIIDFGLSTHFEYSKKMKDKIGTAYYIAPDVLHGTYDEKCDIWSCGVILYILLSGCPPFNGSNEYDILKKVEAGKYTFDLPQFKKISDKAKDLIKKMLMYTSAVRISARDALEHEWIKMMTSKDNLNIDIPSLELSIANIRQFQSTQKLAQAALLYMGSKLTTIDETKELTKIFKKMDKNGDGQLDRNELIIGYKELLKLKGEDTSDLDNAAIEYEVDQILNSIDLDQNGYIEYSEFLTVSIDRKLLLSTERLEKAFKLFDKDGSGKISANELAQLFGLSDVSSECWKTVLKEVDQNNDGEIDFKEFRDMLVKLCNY

Sequence of Plasmodium falciparum protein kinase 6 (PK6, PF3D7_1337100) (Q8IDW1 1-305): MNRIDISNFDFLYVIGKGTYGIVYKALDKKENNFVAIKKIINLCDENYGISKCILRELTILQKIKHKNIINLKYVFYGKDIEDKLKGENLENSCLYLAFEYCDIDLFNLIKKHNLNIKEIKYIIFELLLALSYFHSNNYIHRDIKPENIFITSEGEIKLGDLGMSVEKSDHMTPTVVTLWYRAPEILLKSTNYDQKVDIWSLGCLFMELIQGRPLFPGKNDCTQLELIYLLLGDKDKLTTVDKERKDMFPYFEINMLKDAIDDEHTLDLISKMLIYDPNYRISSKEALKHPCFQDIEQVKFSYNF
Sequence of Protein kinase 7 (PK7), Plasmodium falciparum 3D7 (PF3D7_0213400) (Q7YTF7 1-343): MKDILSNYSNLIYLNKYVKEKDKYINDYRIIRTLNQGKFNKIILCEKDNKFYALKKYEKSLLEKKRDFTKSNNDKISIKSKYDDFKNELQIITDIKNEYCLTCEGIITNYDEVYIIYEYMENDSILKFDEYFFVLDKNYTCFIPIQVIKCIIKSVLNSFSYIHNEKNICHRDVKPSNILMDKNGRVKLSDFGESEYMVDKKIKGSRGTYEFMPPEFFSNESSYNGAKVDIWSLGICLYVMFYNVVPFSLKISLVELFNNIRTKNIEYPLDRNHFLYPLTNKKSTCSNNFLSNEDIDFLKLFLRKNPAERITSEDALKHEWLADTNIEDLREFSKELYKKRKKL
Sequence of L-lactate dehydrogenase (Plasmodium falciparum (isolate CDC / Honduras)) (Q27743 whole entry, looked up): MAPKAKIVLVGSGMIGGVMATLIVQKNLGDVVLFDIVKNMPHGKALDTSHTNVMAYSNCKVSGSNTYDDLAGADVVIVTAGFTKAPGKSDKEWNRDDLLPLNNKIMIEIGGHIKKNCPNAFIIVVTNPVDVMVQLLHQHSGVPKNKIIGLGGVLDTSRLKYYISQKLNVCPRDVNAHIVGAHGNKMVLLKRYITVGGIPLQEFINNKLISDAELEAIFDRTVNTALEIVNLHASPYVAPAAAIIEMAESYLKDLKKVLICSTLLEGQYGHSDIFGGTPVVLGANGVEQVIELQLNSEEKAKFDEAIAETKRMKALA
Sequence of Calcium-dependent protein kinase 1 (Plasmodium falciparum (isolate 3D7)) (P62344 whole entry, looked up): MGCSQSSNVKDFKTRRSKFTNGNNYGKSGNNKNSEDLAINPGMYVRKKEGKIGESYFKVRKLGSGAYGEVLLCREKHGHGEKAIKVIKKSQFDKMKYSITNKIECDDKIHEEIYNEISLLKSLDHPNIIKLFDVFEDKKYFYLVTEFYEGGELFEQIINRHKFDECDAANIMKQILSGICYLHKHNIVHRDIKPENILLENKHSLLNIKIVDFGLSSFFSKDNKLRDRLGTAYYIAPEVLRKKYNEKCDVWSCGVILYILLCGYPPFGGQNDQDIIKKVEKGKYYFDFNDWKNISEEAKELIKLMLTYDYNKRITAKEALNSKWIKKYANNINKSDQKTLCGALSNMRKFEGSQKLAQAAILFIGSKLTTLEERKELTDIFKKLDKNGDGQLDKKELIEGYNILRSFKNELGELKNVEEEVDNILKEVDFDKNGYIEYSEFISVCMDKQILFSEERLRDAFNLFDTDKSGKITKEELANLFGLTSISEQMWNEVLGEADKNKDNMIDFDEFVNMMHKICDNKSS

| SMILES | growth inhibition [1] | inhibition [2] | inhibition [3] | growth inhibition [4] | outcome [5] | outcome [6] | outcome [7] | outcome [8] |
| --- | --- | --- | --- | --- | --- | --- | --- | --- |
| OCC1CCN(Cc2ccc(-c3cccc(-c4nc5ccccc5[nH]4)c3)cc2)CC1 | 6% | 21% | -1% | 101% (active) | inactive | inactive | inactive | inactive |
| COc1ccccc1CCNc1nc(C)cc(N[C@@H](CC(C)C)C(=O)NCc2cccc(F)c2)n1 | 79% (active) | 20% | -3% | 94% (active) | inactive | inactive | inactive | inactive |
| CC(=O)NC(c1cccs1)c1cc(Cl)c2cccnc2c1O (stereo not given) | 93% (active) | 65% (active) | -2% | 94% (active) | inactive | inactive | inactive | inactive |
| COc1cc(OC)c(NC(=O)C2c3ccccc3C(=O)N(C)C2c2cccs2)cc1Cl (stereo not given) | 52% (active) | 4% | -5% | 99% (active) | inactive | inactive | inactive | inactive |
| COc1ccc(-c2cccc(NC(=O)c3ccc(C#N)cc3)c2)cc1CN1CCCN(C)CC1 | 89% (active) | 22% | -3% | 101% (active) | inactive | inactive | inactive | inactive |
| C=Cc1cc(NC(=O)N2CCc3cc(OC)c(C(F)(F)F)cc32)cc(-c2cccnc2)c1 | 20% | 7% | -2% | 92% (active) | inactive | inactive | inactive | inactive |
| COc1cccc(C(=O)OC2=C3CCC(=O)C3(C)CCC2=O)c1 (stereo not given) | 9% | 37% | 2% | 93% (active) | inactive | inactive | inactive | inactive |
| CC(=O)N(C)C1CCN(Cc2ccc(-c3ccc(-c4nc5ccc(F)cc5[nH]4)s3)cc2)C1 (stereo not given) | 22% | 46% | 1% | 98% (active) | inactive | inactive | inactive | inactive |
| CCOCCCNc1sc(S(=O)(=O)c2ccccc2)nc1S(=O)(=O)c1ccc(C)cc1 | 87% (active) | -8% | 1% | 96% (active) | inactive | inactive | inactive | inactive |
| COc1cc2nc(N3CCC(CNC(=O)c4ccc(-c5ccc(Cl)cc5)cc4)CC3)nc(N)c2cc1OC | 101% (active) | 99% (active) | 8% | 100% (active) | inactive | inactive | inactive | inactive |
| C[C@H](Cc1ccc(C(=O)OCCOC(=O)c2ccc(C[C@@H](C)NC[C@H](O)c3cccc(C(F)(F)F)c3)cc2)cc1)NC[C@H](O)c1cccc(C(F)(F)F)c1 | 86% (active) | 10% | -4% | 98% (active) | inactive | inactive | inactive | inactive |
| CC1CCCN(Cc2c(O)ccc3c(=O)c(-c4nc5ccccc5s4)c(N)oc23)C1 (stereo not given) | 99% (active) | 20% | -2% | 100% (active) | inactive | inactive | inactive | inactive |
| CC(C)N1CCN(C(=O)c2ccc(CN(C)CCCN3CCN(c4cccc(Cl)c4Cl)CC3)s2)CC1 | 35% | 74% (active) | 3% | 94% (active) | inactive | inactive | inactive | inactive |
| COc1cccc2sc(N3CCN(C(=O)c4ccc([N+](=O)[O-])o4)CC3)nc12 | 67% (active) | -17% | 1% | 95% (active) | inactive | inactive | inactive | inactive |
| CCOC(=O)c1[nH]c(-c2cccc(F)c2)nc1N | 2% | 0% | 9% | 98% (active) | inactive | inactive | inactive | inactive |
| Clc1ncnc2ncn(Cc3cccc(Br)c3)c12 | 56% (active) | -5% | 3% | 91% (active) | inactive | inactive | inactive | inactive |
| CC(C)(C)CC(C)(C)c1ccc(O)c(C(=O)Nc2cccc([N+](=O)[O-])c2)c1 | 97% (active) | 49% | -8% | 95% (active) | inactive | inactive | inactive | inactive |
| NC1CCN(CCNCc2cccc(-c3ccc(-c4nc5ccc(F)cc5[nH]4)cc3)c2)C1 (stereo not given) | 4% | 8% | 2% | 99% (active) | inactive | inactive | inactive | inactive |
| N#Cc1ccc2[nH]cc(CN3CCC4(CC3)CN(CCNCc3ccccc3)C(=O)O4)c2c1 | 0% | -5% | -1% | 100% (active) | inactive | inactive | inactive | inactive |
| COCCNCc1ccc(-c2ccc(CNC3CCN(Cc4ccccc4)CC3)cc2)cc1 | 61% (active) | 22% | -4% | 100% (active) | inactive | inactive | inactive | inactive |

| SMILES | growth inhibition [1] | inhibition [2] | inhibition [3] | growth inhibition [4] | outcome [5] | outcome [6] | outcome [7] | outcome [8] |
| --- | --- | --- | --- | --- | --- | --- | --- | --- |
| Cc1nnc(Sc2ncnc3scc(-c4ccc(F)cc4)c23)s1 | 50% (active) | 13% | 4% | 99% (active) | inactive | inactive | inactive | inactive |
| COc1ccc2nc(-c3cc(-c4ccc(NC(=O)CN5CCOCC5)cc4)cnc3N)[nH]c2c1 | 72% (active) | 52% (active) | -4% | 100% (active) | inactive | inactive | inactive | inactive |
| CN1CCN(c2ccnc3ccc(NC(=O)Nc4cccc(C#N)c4)cc23)CC1 | 96% (active) | 11% | -1% | 99% (active) | inactive | inactive | inactive | inactive |
| Cc1cc2c(NC(=O)NC3CCN(Cc4ccc(Cl)c(Cl)c4)CC3)cccc2cn1 | 41% | 11% | -2% | 100% (active) | inactive | inactive | inactive | inactive |
| O=C(/C=C/c1ccccc1Cl)Nc1ccc(Br)c(OCCN2CCN(CCN3CCOCC3)CC2)c1 | 91% (active) | 22% | -3% | 98% (active) | inactive | inactive | inactive | inactive |
| CC[C@H](C)CNC(=O)c1cncc(-c2cccc(CNC3Cc4ccccc4C3)c2)c1 | 76% (active) | 5% | 0% | 101% (active) | inactive | inactive | inactive | inactive |
| Cc1[nH]c(C)c(-c2ccc(-c3ccccc3F)nc2)c(=O)c1Cl | 97% (active) | 7% | 6% | 97% (active) | inactive | inactive | inactive | inactive |
| CCC(C)c1cccc(C(C)CC)c1OCCCON1C(N)=NC(N)=NC1(C)C (stereo not given) | 98% (active) | 51% (active) | -4% | 91% (active) | inactive | inactive | inactive | inactive |
| Cc1c(CCc2cccc(F)c2F)[nH]c2ccccc2c1=O | 90% (active) | 41% | 2% | 91% (active) | inactive | inactive | inactive | inactive |
| COc1ccc(-c2cccc(NC(=O)c3ccccc3)c2)cc1CN1CCCN(C)CC1 | 25% | 22% | -7% | 98% (active) | inactive | inactive | inactive | inactive |
| CNCc1cccc2[nH]c(-c3ccc(Cc4cc(Cl)ccc4OCC(C)C)o3)nc12 | 23% | 20% | 0% | 97% (active) | inactive | inactive | inactive | inactive |
| Cc1cc(N[C@@H](CC(C)C)C(=O)NC2CCCC2)nc(NCc2ccccc2C)n1 | 44% | 2% | -3% | 98% (active) | inactive | inactive | inactive | inactive |
| Cc1cc(CNC(=O)[C@H](CC2CCCCC2)Nc2ccc(C#N)c3ccccc23)c(C(F)(F)F)o1 | 55% (active) | 13% | 3% | 87% (active) | inactive | inactive | inactive | inactive |
| Fc1ccc(Nc2ccnc3cc(I)ccc23)c(Cl)c1 | 24% | 35% | 1% | 95% (active) | inactive | inactive | inactive | inactive |
| C[C@@]12C[C@@H](Nc3nc(NCCc4ccc(O)cc4)nc(N4CCNCC4)n3)C[C@@H](C1)c1cccc(Cl)c1O2 | 47% | 92% (active) | 4% | 101% (active) | inactive | inactive | inactive | inactive |
| Cc1cc(=O)oc2c1ccc1oc(C(O)c3ccc(Cl)cc3)c(C)c12 (stereo not given) | 96% (active) | -7% | 1% | 95% (active) | inactive | inactive | inactive | inactive |
| N#Cc1ccc2c(c1)CCN(CCC1CCC(NC(=O)c3cc4ccc(Cl)cc4[nH]3)CC1)C2 (stereo not given) | -2% | 5% | -3% | 103% (active) | inactive | inactive | inactive | inactive |
| COc1ccc(-c2cccc(NC(=O)c3ccc(C#N)cc3)c2)cc1CNC(C)C | 14% | 25% | -1% | 100% (active) | inactive | inactive | inactive | inactive |
| O=C(OCc1ccccc1)N1CCc2c([nH]c3ccccc23)C1CCC(F)(F)F (stereo not given) | 81% (active) | 0% | 3% | 94% (active) | inactive | inactive | inactive | inactive |
| CCCCCCNC(=O)C1Cc2c([nH]c3ccc(Br)cc23)C2(CCN(CCc3ccccc3)CC2)N1 (stereo not given) | 94% (active) | 36% | 0% | 100% (active) | inactive | inactive | inactive | inactive |
